# Experimental data reported in PubChem BioAssay (Tox21).
# “And” between values parts separate entries of the source, which are not always exact repeats. Equal entries are not always repeated. Results filed as inconclusive are left out. Where a call stands in place of a potency, no number is given. Some structures have more than one record in an assay (separate samples or runs), and their calls can disagree. The source made the active and inactive calls. Unless noted, calls follow the shape of the dose curve; as a rule, active = well fitted curve in the direction sought with a large enough effect in the repeat runs; inconclusive = weak or mixed curves; inactive = no such curve, though single readings can be large; an effect the other way counts as inactive or inconclusive.
# Tests used:
# [1] = biological target: Estrogen receptor beta (Homo sapiens) (UniProt Q92731); experiment: qHTS assay to identify small molecule antagonists of the estrogen receptor beta (ER-beta) signaling pathway (AID 1259378; active = well fitted inhibition curve with a large enough effect in the signal ratio in the repeat runs, not every such curve was filed as active; the % refers to the signal ratio)
# In short: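 ER-beta-UAS-bla HEK293T (GripTite) cells in 2% charcoal-stripped FBS medium were preincubated 6 hr at 37C, dosed with compound, then stimulated with 1 nM E2 (final) for 16 hr; beta-lactamase reporter read by B/G FRET fluorescence after 2 hr substrate loading.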
# [2] = qHTS assay to identify small molecule antagonists of the estrogen receptor beta (ER-beta) signaling pathway - cell viability counter screen (AID 1259382); also: series mostly up to about 92 µM; nearly all actives have a fitted effect of over 55% in size
# In short: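 ER-beta-UAS-bla HEK293T cells in 2% charcoal-stripped FBS medium, treated with compound plus 1 nM 17-beta-estradiol for 16 h at 37C. Viability read by CellTiter-Glo luminescence after 30 min at room temperature in the same wells.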
# [3] = qHTS assay to identify small molecule agonists or antagonists of the thyroid stimulating hormone receptor (TSHR) signaling pathway - wild type cell line counter screen (AID 1259384; calls by dose curve)
# In short: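 Wild-type HEK293 cells were plated 18 h at 37 C/5% CO2, pin-dosed with compound plus Ro20-1724 medium, held 30 min at room temperature, then given cAMP-d2 and anti-cAMP-cryptate; fluorescence was read after 1 h. Fifteen concentrations, triplicate.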
# [4] = biological target: Thyrotropin receptor (Homo sapiens) (UniProt P16473); experiment: qHTS assay to identify small molecule antagonists of the thyroid stimulating hormone receptor (TSHR) signaling pathway (AID 1259385; calls by dose curve; also: nearly all actives have a fitted effect of over 20% in size)
# In short: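 TSHR-HEK293 cells were plated and held 18 h at 37C/5% CO2, then given compound plus Ro20-1724 and stimulated with TSH at 1.5 ng/mL final. After 30 min at room temperature, cAMP was detected with cAMP-d2/anti-cAMP-cryptate (1 h) by fluorescence.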
# [5] = qHTS assay to identify small molecule agonists of the estrogen receptor alpha (ER-alpha) signaling pathway in the presence of an antagonist - cell viability counter screen (AID 1259386);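 also: cells exposed to compounds for 22 h at 37 °C before the viability read; nearly all actives have a fitted effect of over 30% in size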; also: potency is read from the fitted curve at half-maximal effect; as to activity change, negative = cytotoxicity: series mostly up to about 92 µM
# In short: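 Cell viability in VM7Luc4E2 cells (endogenous full-length ER-alpha) measured by CellTiter-Fluor fluorescence in the same wells as the luciferase screen. Cells pre-cultured 5 days in charcoal-stripped serum, then treated 22 h with compounds at 15 concentrations plus 10.0nM ICI-182,780.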
# [6] = biological target: Progesterone receptor (Homo sapiens) (UniProt P06401); experiment: qHTS assay to identify small molecule agonists of the progesterone receptor (PR) signaling pathway (AID 1346784; calls by dose curve; also: nearly all actives have a fitted effect of over 30% in size)
# In short: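 Using charcoal-stripped serum (2%) to limit endogenous steroids, PR-UAS-bla HEK 293T cells received compounds for 16 hr at 37C after 6 hr plating; beta-lactamase FRET fluorescence was recorded following 2 hr substrate loading at room temperature.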
# [7] = qHTS assay to identify small molecule agonists of the progesterone receptor (PR) signaling pathway - cell viability counter screen (AID 1346799; calls by dose curve; also: nearly all actives have a fitted effect of over 45% in size)
# In short: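 Cytotoxicity in PR-bla HEK293T cells: 16 h compound, 37C; CellTiter-Glo added post-FRET read; luminescence after 30 min RT.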
# [8] = qHTS assay to identify small molecule antagonists of the TGF-beta/Smad signaling pathway - cell viability counter screen (AID 1346824); also: nearly all actives have a fitted effect of over 50% in size
# In short: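 SBE-bla HEK 293T cells were plated overnight at 37 C, then given compounds in DMSO plus TGF-beta1 (added as 0.25 ng/mL solution) for 5 hr. After the bla read, CellTiter-Glo was added to the same wells and luminescence read after 30 min at room temperature.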
# [9] = qHTS assay to identify small molecule agonists of the TGF-beta/Smad signaling pathway - cell viability counter screen (AID 1346829); also: top concentration of the series differs between compounds; nearly all actives have a fitted effect of over 45% in size
# In short: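 CellTiter-Glo luminescence readout; SBE-bla HEK 293T cells, overnight plating, compound 5 hr at 37 C/5% CO2, then bla substrate 2 hr RT, then CellTiter-Glo 30 min RT.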
# [10] = biological target: Thyrotropin-releasing hormone receptor (Homo sapiens) (UniProt P34981); experiment: qHTS assay to identify small molecule antagonists of the thyrotropin-releasing hormone receptor (TRHR) signaling pathway (AID 1346877; active = well fitted inhibition curve with a large enough effect in the repeat runs, not every such curve was filed as active; also: series mostly up to about 51 µM)
# In short: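 TRHR-expressing HEK293 cells loaded with calcium dye for 2 h at 37 C; compounds pre-incubated 5 min at room temperature before TRH challenge at 1 nM final. Intracellular calcium fluorescence read kinetically for 3 min; 15 concentrations in triplicate.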
# [11] = Human pregnane X receptor (PXR) small molecule agonists, qHTS cell viability counter screen (AID 1346977); also: nearly all actives have a fitted effect of over 50% in size
# In short: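 Readout is CellTiter-Fluor fluorescence from PXR-Luc HepG2 cells. Plated cells rested 5hr, then were treated with compounds for 24hr at 37C and 5% CO2, with reagent present during the last hour.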
# [12] = qHTS assay to identify small molecule agonists of the androgen receptor (AR) signaling pathway in the presence of an antagonist - cell viability counter screen (AID 1259379); also: nearly all actives have a fitted effect of over 25% in size; also: potency is read from the fitted curve at half-maximal effect;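 as to activity change, negative = cytotoxicity: MDA-kb2 human breast cancer cells carrying an MMTV luciferase reporter; series mostly up to about 92 µM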
# In short: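 MDA-kb2 cells (MMTV-luciferase, AR/GR), 3,000/well, 5 h attachment, then 3.0 µM nilutamide (final) and compounds at 15 concentrations. Viability by CellTiter-Fluor fluorescence after 16 h at 37 °C, 0% CO2, in the reporter wells.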
# [13] = qHTS assay to identify small molecule agonists of the estrogen receptor beta (ER-beta) signaling pathway - cell viability counter screen (AID 1259380); also: nearly all actives have a fitted effect of over 30% in size
# In short: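 ER-beta-UAS-bla HEK293T cells in medium with 2% charcoal-stripped FBS, pre-incubated 6 hr, then treated 16 hr at 37C. Cytotoxicity read in the same wells by CellTiter-Glo luminescence after 30 min at room temperature.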
# [14] = biological target: Estrogen receptor (Homo sapiens) (UniProt P03372); experiment: qHTS assay to identify small molecule agonists of the estrogen receptor alpha (ER-alpha) signaling pathway in the presence of an antagonist (AID 1259383; calls by dose curve; also: nearly all actives have a fitted effect of over 15% in size; also: potency is read from the fitted curve at half-maximal effect; as to activation: top concentration of the series differs between compounds)
# In short: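 VM7Luc4E2 cells express endogenous full-length ER-alpha with an ERE-luciferase reporter and were hormone-deprived for 5 days. Compounds at 15 concentrations were added with 10.0nM ICI-182,780 for 22hr at 37C. Luminescence was read with ONE-Glo.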
# [15] = biological target: Progesterone receptor (Homo sapiens) (UniProt P06401); experiment: qHTS assay to identify small molecule antagonists of the progesterone receptor (PR) signaling pathway (AID 1346795; active = well fitted inhibition curve with a large enough effect in the signal ratio in the repeat runs, not every such curve was filed as active; the % refers to the signal ratio; also: potency is read from the fitted curve at half-maximal effect)
# In short: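 Inhibition of R5020-induced (1 nM final) beta-lactamase reporter signal in PR-UAS-bla HEK293T cells was scored by FRET fluorescence after overnight (16 hr) compound treatment.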
# [16] = qHTS assay to identify small molecule agonists of the TGF-beta/Smad signaling pathway (AID 1346859; active = well fitted activation curve with a large enough effect in the signal ratio in the repeat runs, not every such curve was filed as active; the % refers to the signal ratio; also: series mostly up to about 77 µM)
# In short: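 Stable Smad binding element-beta-lactamase HEK 293T cells; 5 hr compound exposure at 37 C under 5% CO2; 2 hr room-temperature substrate step; fluorescence excited at 405 nm, collected at 460 nm and 530 nm.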
# [17] = biological target: Thyrotropin-releasing hormone receptor (Homo sapiens) (UniProt P34981); experiment: qHTS assay to identify small molecule agonists of the thyrotropin-releasing hormone receptor (TRHR) signaling pathway (AID 1346891; calls by dose curve; also: series mostly up to about 58 µM)
# In short: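 In 1536-format, 1500 TRHR-Hek293 cells per well grew 18 h, took up calcium dye for 2 h at 37 °C, received compound, and were read kinetically; 15-point titrations, triplicates.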
# [18] = qHTS assay to identify small molecule antagonists of the progesterone receptor (PR) signaling pathway - cell viability counter screen (AID 1346798); also: series mostly up to about 92 µM; nearly all actives have a fitted effect of over 50% in size
# In short: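 ATP content as viability readout: CellTiter-Glo luminescence, 30 min room temperature, in PR-UAS-bla HEK293T cells after 16 hr compound/R5020 treatment at 37C and 5% CO2.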
# [19] = biological target: Androgen receptor (Homo sapiens) (UniProt P10275); experiment: qHTS assay to identify small molecule agonists of the androgen receptor (AR) signaling pathway in the presence of an antagonist (AID 1259381; calls by dose curve; also: nearly all actives have a fitted effect of over 15% in size)
# In short: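 MDA-kb2 cells carrying MMTV-luciferase (AR/GR responsive), 3,000 cells/well, co-treated with 3.0 uM nilutamide final. Compounds at 15 concentrations, 16 hr at 37C without CO2. Luciferase luminescence read after 30 min with ONE-Glo.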
# Thyrotropin receptor (Homo sapiens), sequence (P16473 whole entry, looked up): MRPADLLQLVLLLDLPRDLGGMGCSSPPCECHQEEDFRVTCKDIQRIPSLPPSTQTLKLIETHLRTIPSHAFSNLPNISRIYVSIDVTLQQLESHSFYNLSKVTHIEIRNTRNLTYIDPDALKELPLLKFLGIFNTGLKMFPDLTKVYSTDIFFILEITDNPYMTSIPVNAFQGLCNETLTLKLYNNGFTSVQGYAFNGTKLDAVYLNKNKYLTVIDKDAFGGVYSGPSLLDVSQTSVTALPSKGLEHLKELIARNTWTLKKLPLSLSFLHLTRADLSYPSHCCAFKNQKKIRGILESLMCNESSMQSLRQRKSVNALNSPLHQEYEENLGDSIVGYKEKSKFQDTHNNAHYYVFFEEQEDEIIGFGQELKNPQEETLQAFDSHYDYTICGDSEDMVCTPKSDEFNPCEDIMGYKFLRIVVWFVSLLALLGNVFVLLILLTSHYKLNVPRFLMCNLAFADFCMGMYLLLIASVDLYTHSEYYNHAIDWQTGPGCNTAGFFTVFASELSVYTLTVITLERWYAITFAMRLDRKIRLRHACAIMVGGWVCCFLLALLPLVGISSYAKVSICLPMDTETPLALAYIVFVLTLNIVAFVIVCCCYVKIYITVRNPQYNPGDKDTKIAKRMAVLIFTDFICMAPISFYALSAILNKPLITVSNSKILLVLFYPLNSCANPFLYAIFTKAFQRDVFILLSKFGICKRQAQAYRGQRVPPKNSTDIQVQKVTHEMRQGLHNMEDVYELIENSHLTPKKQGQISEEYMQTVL
# Progesterone receptor (Homo sapiens), sequence (P06401 whole entry, looked up): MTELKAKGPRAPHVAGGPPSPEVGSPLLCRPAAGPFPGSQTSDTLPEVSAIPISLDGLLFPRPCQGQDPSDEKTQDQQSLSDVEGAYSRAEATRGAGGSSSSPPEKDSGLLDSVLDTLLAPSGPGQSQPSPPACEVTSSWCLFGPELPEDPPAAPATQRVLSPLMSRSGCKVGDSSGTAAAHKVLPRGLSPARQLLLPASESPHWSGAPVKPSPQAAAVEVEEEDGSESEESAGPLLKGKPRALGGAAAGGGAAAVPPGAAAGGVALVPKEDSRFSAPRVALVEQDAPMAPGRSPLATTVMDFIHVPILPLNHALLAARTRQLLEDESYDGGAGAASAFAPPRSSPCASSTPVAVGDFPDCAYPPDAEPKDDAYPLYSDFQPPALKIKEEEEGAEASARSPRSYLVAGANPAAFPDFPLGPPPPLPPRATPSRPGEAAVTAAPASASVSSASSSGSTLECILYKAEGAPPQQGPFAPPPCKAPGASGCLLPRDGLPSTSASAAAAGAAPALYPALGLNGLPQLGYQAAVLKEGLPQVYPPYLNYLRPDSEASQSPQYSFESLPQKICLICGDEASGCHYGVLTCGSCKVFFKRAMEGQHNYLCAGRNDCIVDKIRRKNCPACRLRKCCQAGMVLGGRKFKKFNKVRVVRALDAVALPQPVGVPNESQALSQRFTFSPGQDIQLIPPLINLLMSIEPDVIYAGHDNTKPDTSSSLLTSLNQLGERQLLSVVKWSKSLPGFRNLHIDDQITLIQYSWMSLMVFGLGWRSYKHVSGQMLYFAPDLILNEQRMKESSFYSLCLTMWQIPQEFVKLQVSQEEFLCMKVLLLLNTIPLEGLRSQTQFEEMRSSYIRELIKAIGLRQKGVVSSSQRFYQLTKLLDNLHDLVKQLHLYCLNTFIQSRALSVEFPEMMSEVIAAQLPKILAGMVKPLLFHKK
# Thyrotropin-releasing hormone receptor (Homo sapiens), sequence (P34981 whole entry, looked up): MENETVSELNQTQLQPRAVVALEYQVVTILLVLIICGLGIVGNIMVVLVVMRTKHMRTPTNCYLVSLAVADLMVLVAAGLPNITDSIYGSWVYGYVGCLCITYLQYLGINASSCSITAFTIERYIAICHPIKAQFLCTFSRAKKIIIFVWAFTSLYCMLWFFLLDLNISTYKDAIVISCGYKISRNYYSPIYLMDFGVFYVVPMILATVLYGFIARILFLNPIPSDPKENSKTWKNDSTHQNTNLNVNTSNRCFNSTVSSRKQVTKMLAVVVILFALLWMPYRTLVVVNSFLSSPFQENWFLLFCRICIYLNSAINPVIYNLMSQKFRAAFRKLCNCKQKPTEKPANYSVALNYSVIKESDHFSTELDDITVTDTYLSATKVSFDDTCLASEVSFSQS
# Estrogen receptor (Homo sapiens), sequence (P03372 whole entry, looked up): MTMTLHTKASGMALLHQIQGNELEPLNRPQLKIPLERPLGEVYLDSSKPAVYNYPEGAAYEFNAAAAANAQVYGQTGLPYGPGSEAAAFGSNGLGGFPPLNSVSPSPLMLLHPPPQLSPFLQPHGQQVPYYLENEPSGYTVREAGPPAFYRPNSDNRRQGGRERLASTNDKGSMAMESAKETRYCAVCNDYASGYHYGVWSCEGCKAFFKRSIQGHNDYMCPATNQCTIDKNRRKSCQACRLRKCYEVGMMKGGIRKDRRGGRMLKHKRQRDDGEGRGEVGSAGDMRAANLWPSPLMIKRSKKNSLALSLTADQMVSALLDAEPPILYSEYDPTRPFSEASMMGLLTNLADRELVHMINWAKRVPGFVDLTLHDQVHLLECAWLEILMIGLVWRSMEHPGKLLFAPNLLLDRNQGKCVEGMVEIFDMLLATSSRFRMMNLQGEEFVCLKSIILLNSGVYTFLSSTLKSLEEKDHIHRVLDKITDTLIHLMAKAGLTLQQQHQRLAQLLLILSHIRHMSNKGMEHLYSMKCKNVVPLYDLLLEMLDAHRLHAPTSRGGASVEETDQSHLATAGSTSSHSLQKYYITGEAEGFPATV
# Androgen receptor (Homo sapiens), sequence (P10275 whole entry, looked up): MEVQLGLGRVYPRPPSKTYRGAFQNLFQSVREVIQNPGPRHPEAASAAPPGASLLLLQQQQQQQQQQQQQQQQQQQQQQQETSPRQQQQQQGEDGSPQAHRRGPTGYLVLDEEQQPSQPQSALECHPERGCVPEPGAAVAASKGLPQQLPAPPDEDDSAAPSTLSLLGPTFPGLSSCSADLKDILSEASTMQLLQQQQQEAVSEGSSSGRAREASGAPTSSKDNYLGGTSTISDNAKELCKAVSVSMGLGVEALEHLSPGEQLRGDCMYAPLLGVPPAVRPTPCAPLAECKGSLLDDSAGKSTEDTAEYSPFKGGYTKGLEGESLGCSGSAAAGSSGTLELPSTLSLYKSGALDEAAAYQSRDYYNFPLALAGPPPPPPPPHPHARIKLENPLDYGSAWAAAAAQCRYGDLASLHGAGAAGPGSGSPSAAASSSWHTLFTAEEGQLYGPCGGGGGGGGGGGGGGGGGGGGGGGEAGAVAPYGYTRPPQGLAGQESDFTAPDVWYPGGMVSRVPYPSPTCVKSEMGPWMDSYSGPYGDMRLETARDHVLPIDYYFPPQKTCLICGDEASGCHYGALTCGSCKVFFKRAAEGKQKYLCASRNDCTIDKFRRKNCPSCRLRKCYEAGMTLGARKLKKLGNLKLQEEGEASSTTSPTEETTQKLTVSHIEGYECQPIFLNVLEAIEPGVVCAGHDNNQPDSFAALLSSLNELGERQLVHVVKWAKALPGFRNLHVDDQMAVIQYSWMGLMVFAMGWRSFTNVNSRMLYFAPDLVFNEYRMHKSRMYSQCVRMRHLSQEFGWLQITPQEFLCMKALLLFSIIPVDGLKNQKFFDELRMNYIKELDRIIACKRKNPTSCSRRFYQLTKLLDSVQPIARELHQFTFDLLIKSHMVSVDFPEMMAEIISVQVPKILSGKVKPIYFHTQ
# Estrogen receptor beta (Homo sapiens), sequence (Q92731 whole entry, looked up): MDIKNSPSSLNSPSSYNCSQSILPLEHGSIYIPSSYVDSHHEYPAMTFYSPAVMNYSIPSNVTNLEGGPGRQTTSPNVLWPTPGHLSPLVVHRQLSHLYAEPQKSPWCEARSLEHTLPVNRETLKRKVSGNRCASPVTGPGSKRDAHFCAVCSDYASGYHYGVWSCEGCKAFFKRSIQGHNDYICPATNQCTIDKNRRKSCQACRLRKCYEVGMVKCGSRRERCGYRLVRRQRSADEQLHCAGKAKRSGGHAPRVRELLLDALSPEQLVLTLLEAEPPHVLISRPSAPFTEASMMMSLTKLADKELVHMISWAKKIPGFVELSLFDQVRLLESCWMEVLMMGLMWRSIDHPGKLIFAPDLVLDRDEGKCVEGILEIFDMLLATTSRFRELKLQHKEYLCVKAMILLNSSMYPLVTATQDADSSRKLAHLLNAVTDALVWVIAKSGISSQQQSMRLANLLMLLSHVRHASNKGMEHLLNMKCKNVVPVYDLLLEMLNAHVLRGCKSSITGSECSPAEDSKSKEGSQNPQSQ
structure (smiles),measurement,setting,value
CON(C)C(=O)Nc1ccc(Br)c(Cl)c1,outcome,[1],inactive
same,Potency,[2],inactive
same,outcome,[3],inactive
same,outcome,[4],inactive
same,Potency,[5],inactive
same,Potency,[6],inactive
same,Potency,[7],inactive
same,outcome,[8],inactive
same,Potency,[9],inactive
same,Potency,[10],inactive
same,Potency,[11],inactive
CC(C)(C)c1cc(O)ccc1O,Potency,[12],inactive
same,Potency,[13],inactive
same,Potency,[2],inactive
same,Potency,[14],inactive
same,Potency,[5],inactive
same,Potency,[6],inactive
same,Potency,[15],inactive
same,outcome,[8],inactive
same,outcome,[16],inactive
same,outcome,[17],inactive
same,Potency,[11],inactive
C[C@H]1CCCC(=O)CCC/C=C/c2cc(O)cc(O)c2C(=O)O1,Potency,[12],46.8 µM (active) and inactive
same,Potency,[13],inactive
same,Potency,[2],inactive
same,Potency,[14],41.7 nM (active) and 56.3 nM (active)
same,Potency,[5],46.8 µM (active) and inactive
same,Potency,[15],5.02 µM (active)
same,outcome,[8],inactive
same,Potency,[9],inactive
same,outcome,[16],inactive
same,Potency,[10],inactive
same,outcome,[17],inactive
CCC1(c2cccc(O)c2)CCCCN(C)C1 (configuration not stated),Potency,[12],inactive
same,Potency,[13],inactive
same,Potency,[2],inactive
same,outcome,[3],inactive
same,outcome,[4],inactive
same,Potency,[5],inactive
same,Potency,[6],inactive
same,Potency,[15],inactive
same,Potency,[18],inactive
same,Potency,[7],inactive
same,Potency,[9],inactive
same,outcome,[16],inactive
same,Potency,[10],inactive
same,outcome,[17],inactive
CS(=O)(=O)c1ccc(C(=O)C2C(=O)CCCC2=O)c(Cl)c1COCC(F)(F)F,Potency,[12],inactive
same,Potency,[13],inactive
same,Potency,[2],inactive
same,Potency,[14],inactive
same,outcome,[4],inactive
same,Potency,[5],inactive
same,Potency,[6],inactive
same,Potency,[15],inactive
same,Potency,[18],inactive
same,Potency,[7],inactive
same,outcome,[8],inactive
same,Potency,[9],inactive
same,Potency,[10],inactive
same,outcome,[17],inactive
same,Potency,[11],inactive
CNC(=O)Oc1ccccc1C(C)C,Potency,[12],inactive
same,Potency,[13],inactive
same,Potency,[19],inactive
same,Potency,[2],inactive
same,Potency,[14],inactive
same,outcome,[3],inactive
same,outcome,[4],inactive
same,Potency,[5],inactive
same,Potency,[6],inactive
same,Potency,[15],inactive
same,Potency,[18],inactive
same,Potency,[7],inactive
same,Potency,[9],inactive
same,outcome,[16],inactive
same,Potency,[11],inactive
Brc1c(Br)c(Br)c(Br)c(Br)c1Br,"activity change, negative = cytotoxicity",[12],0.311% [at 8.39 µM] (inactive)
same,"activity change, negative = cytotoxicity",[13],-3.01% [at 8.39 µM] (inactive)
same,"activity change, negative = cytotoxicity",[2],-0.381% [at 8.39 µM] (inactive)
same,activation,[14],-2.37% [at 8.39 µM] (inactive)
same,"activity change, negative = inhibition",[4],0.318% [at 8.39 µM] (inactive)
same,"activity change, negative = cytotoxicity",[5],2.08% [at 8.39 µM] (inactive)
same,"activity change, negative = cytotoxicity",[18],-1.74% [at 8.39 µM] (inactive)
same,"activity change, negative = cytotoxicity",[7],33% [at 8.39 µM] (inactive)
same,"viability change, negative = cytotoxic",[8],-1.01% [at 6.97 µM] (inactive)
same,"activity change, negative = cytotoxicity",[9],-6.42% [at 6.97 µM] (inactive)
same,activation,[16],3.82% [at 6.97 µM] (inactive)
same,"activity change, negative = cytotoxicity",[11],1.06% [at 8.39 µM] (inactive)
CCN(CC)CCOC(=O)C(O)(c1ccccc1)c1ccccc1,Potency,[12],inactive
same,Potency,[13],inactive
same,Potency,[2],inactive
same,Potency,[14],inactive
same,outcome,[3],inactive
same,outcome,[4],inactive
same,Potency,[5],inactive
same,Potency,[6],inactive
same,Potency,[15],inactive
same,Potency,[7],inactive
same,outcome,[8],inactive
same,Potency,[9],inactive
same,outcome,[16],inactive
same,Potency,[10],inactive
same,outcome,[17],inactive
same,Potency,[11],inactive
N#CN=C1SCCN1Cc1ccc(Cl)nc1,Potency,[12],inactive
same,Potency,[13],inactive
same,Potency,[2],inactive
same,Potency,[14],inactive
same,outcome,[3],inactive
same,outcome,[4],inactive
same,Potency,[5],inactive
same,Potency,[6],inactive
same,Potency,[15],inactive
same,Potency,[18],inactive
same,outcome,[8],inactive
same,Potency,[9],inactive
same,outcome,[16],inactive
same,Potency,[10],inactive
same,outcome,[17],inactive
O=S1(=O)OCCO1,Potency,[12],inactive
same,Potency,[13],inactive
same,Potency,[2],inactive
same,outcome,[3],inactive
same,outcome,[4],inactive
same,Potency,[5],inactive
same,Potency,[6],inactive
same,Potency,[15],inactive
same,Potency,[18],inactive
same,Potency,[7],inactive
same,outcome,[8],inactive
same,outcome,[16],inactive
same,Potency,[10],inactive
same,Potency,[11],inactive
C(COCC1CO1)OCC1CO1 (configuration not stated),Potency,[12],inactive
same,Potency,[13],inactive
same,Potency,[2],inactive
same,Potency,[14],inactive
same,outcome,[4],inactive
same,Potency,[5],inactive
same,Potency,[6],inactive
same,Potency,[15],inactive
same,Potency,[18],inactive
same,Potency,[7],inactive
same,Potency,[9],inactive
same,Potency,[10],inactive
same,outcome,[17],inactive
C=CCN1CC[C@]23CCCC[C@H]2[C@H]1Cc1ccc(O)cc13,Potency,[12],inactive
same,Potency,[13],inactive
same,Potency,[2],inactive
same,outcome,[3],inactive
same,outcome,[4],inactive
same,Potency,[5],inactive
same,Potency,[6],inactive
same,Potency,[15],inactive
same,Potency,[18],inactive
same,Potency,[7],inactive
same,Potency,[9],inactive
same,outcome,[16],inactive
same,Potency,[10],inactive
same,outcome,[17],inactive
same,Potency,[11],inactive
CCCCCCCCSC(=O)Oc1cc(Cl)nnc1-c1ccccc1,Potency,[12],inactive
same,Potency,[13],inactive
same,Potency,[2],inactive
same,Potency,[14],inactive
same,Potency,[5],inactive
same,Potency,[6],inactive
same,Potency,[18],inactive
same,Potency,[7],inactive
same,Potency,[9],inactive
same,outcome,[16],inactive
same,Potency,[10],inactive
same,outcome,[17],inactive
same,Potency,[11],inactive
CCN[C@H](C)Cc1cccc(C(F)(F)F)c1,Potency,[12],inactive
same,Potency,[13],inactive
same,Potency,[2],inactive
same,Potency,[14],inactive
same,outcome,[4],inactive
same,Potency,[6],inactive
same,Potency,[15],inactive
same,Potency,[9],inactive
same,outcome,[16],inactive
same,Potency,[10],inactive
same,outcome,[17],inactive
same,Potency,[11],inactive
